Test results: PubChem BioAssay (EPA / NIEHS)
Where “and” joins values, the source holds several entries; their conditions need not be identical. Identical values can stand only once. Results filed as inconclusive are left out. A structure can be active in one record and inactive in another. Calls of active or inactive are those of the source. How the source made its calls, unless noted: active means hit-call score of the fitted dose curve at least 0.9, where 1 is the maximum; inactive means score below 0.9.

Legend:
[1] = CCTE_Mundy_HCI_hN2_NOG_NeuriteCount: CCTE's Neurite Outgrowth Assay in human hN2 cells for Neurite Count, Mundy Lab (AID 2284219; active means hit-call score of the fitted dose curve at least 0.9, where 1 is the maximum)
In short: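 In this morphology assay, hNP1-derived neurons received test chemical 2 h post-plating and were fixed two days later in warm paraformaldehyde/sucrose containing Hoechst 33342. Neurites, labelled by rabbit anti-βIII-tubulin (1:800) and Alexa Fluor-488 (1:500), were counted automatically.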

[2] = CCTE_Mundy_HCI_hN2_NOG_NeuriteLength: CCTE's Neurite Outgrowth Assay in human hN2 cells for Neurite Length, Mundy Lab (AID 2284220; active means hit-call score of the fitted dose curve at least 0.9, where 1 is the maximum)
In short: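 Plate hNP1-derived neurons, then add chemical 2 h later as a 1/10 dilution. Stain with anti-βIII-tubulin then Alexa Fluor-488 secondary, and image automatically to measure neurite length.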

[3] = CCTE_Mundy_HCI_hN2_NOG_NeuronCount: CCTE's Neurite Outgrowth Assay in human hN2 cells for Neuron Count, Mundy Lab (AID 2284221; active means hit-call score of the fitted dose curve at least 0.9, where 1 is the maximum)
In short: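 Read-out is the number of betaIII-tubulin-positive neurons imaged by automated high-content analysis, with DMSO as negative control.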

[4] = CCTE_Mundy_HCI_Cortical_Synap_Neur_Matur_NeuriteCount: CCTE's Synaptogenesis and Neurite Maturation Assay in rat cortical cells for Neurite Count, Mundy Lab (AID 2284222)
In short: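 Primary rat cortical cells were plated, treated with AraC at DIV 5, then exposed to chemicals from DIV 7 through DIV 12. After fixation and immunostaining for MAP2 and synaptophysin, imaging quantified neurites, with DMSO as the negative control.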

[5] = CCTE_Mundy_HCI_Cortical_Synap_Neur_Matur_CellBodySpotCount: CCTE's Synaptogenesis and Neurite Maturation Assay in rat cortical cells for Cell Body Spot Count, Mundy Lab (AID 2284223)
In short: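 Rat cortical neurons; AraC @ DIV 5; dose + media change DIV 7; fix DIV 12; anti-MAP2/anti-synaptophysin IF, Hoechst; HCI count of soma synaptophysin puncta/neuron; DMSO = negative control.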

[6] = CCTE_Mundy_HCI_hNP1_Pro_ResponderAvgInten: CCTE's Proliferation Assay in human neuroprogenitor cells, Mundy Lab (AID 2284224; active means hit-call score of the fitted dose curve at least 0.9, where 1 is the maximum;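 further: human neural progenitor cells hNP1 derived from WA09 embryonic stem cells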)
In short: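 Proliferation was scored as BrdU labelling intensity in human neural progenitors derived from WA09 embryonic cells, measured 26.25 hours after chemical dosing. Activity was fitted relative to DMSO.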

[7] = UKN2_HCS_IMR90_cell_viability: Viability Assessment in the University of Konstanz (UKN) Leist Lab Neural Crest Cell Migration Assay in human induced IMR90 Pluripotent Stem Cells (UKN2) (AID 2284233);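 further: cells exposed to compound for 24 h after a 24 h migration phase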
In short: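 After calcein-AM/Hoechst staining, viability is quantified by high-content fluorescence imaging, relative to DMSO, in iPSC (IMR90)-derived neural crest cells. Exposure lasts 24 h, starting after a 24 h migration period on PLO/laminin/fibronectin coating.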

[8] = CCTE_Mundy_HCI_Cortical_NOG_NeuronCount: CCTE's Neurite Outgrowth Assay in rat cortical cells for Neuron Count, Mundy Lab (AID 2284236; active means hit-call score of the fitted dose curve at least 0.9, where 1 is the maximum;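 further: neurons counted by imaging betaIII-tubulin and Hoechst stained cortical cells; cells exposed to compound for about 48 hours before fixation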)
In short: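 Read-out: neuron number by high-content imaging of betaIII-tubulin (Alexa Fluor-488) and Hoechst-labelled rat primary cortical cells.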

[9] = CCTE_Mundy_HCI_Cortical_NOG_BPCount: CCTE's Neurite Outgrowth Assay in rat cortical cells for Branch Point Count, Mundy Lab (AID 2284237);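 on AC50: branch points counted about two days after chemical exposure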
In short: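 Measured 50.33 h after dosing, this morphology endpoint uses rat primary cortical cultures labelled for betaIII-tubulin. Branch points are quantified by high-content imaging, with DMSO as negative control and baseline.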

[10] = BSK_BT_PBMCCytotoxicity: PBMC Cytotoxicity Assessment in the BioMAP Diversity Plus: BT Assay (AID 2284225); details: primary human B cells with PBMC;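 further: PBMC viability measured by Alamar Blue dye reduction fluorescence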
In short: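 Viability by Alamar Blue reduction (6 h, ex/em 546/580 nm) after 90 h culture of SEB/TSST-1-activated PBMC (20 ng/mL each) given compound 1 h before activation. DMSO served as baseline for curve fitting.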

[11] = read-out: Secreted IgG (sIgG), gene 3500; experiment: BSK_BT_sIgG: BioMAP Diversity Plus: BT Assay for Secreted IgG (sIgG) Biomarker Activity (AID 2284226); details: primary human B cells with PBMC
In short: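 ELISA quantitation of secreted IgG from human B cells co-cultured with PBMC, sampled 24 h post-dosing. Values fitted relative to DMSO vehicle as baseline, positive fitting direction.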

[12] = BSK_BT_Bcell_Proliferation: Viability Assessment in the BioMAP Diversity Plus: BT Assay for B cell Proliferation (AID 2284227); details: primary human B cells with PBMC
In short: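 Read-out is absorbance at 560 nm from sulforhodamine B staining of total protein, reflecting relative cell numbers in a human B cell and PBMC co-culture after 72 h of chemical exposure. Values were referenced to DMSO.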

[13] = read-out: Interleukin 6 (IL6), IL6 (gene 3569); experiment: BSK_BT_xIL6: BioMAP Diversity Plus: BT Assay for Interleukin 6 (IL6) Biomarker Activity (AID 2284228); details: primary human B cells with PBMC
In short: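 B cells and peripheral blood mononuclear cells (human primary co-culture) were dosed with chemical, and after 24 h IL-6 released into the medium was measured by Luminex xMAP. Responses were analysed as gain of signal over DMSO control.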

[14] = read-out: Interleukin 17A (IL17A), IL17A (gene 3605); experiment: BSK_BT_xIL17A: BioMAP Diversity Plus: BT Assay for Interleukin 17A (IL17A) Biomarker Activity (AID 2284229); details: primary human B cells with PBMC
In short: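 Secreted IL-17A was the measured endpoint, read by Luminex xMAP multiplex in supernatants of a human B cell/PBMC co-culture harvested 24 h after chemical dosing. Signal increase relative to DMSO defined activity.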

[15] = read-out: Tumor necrosis factor (Homo sapiens) (UniProt P01375); experiment: BSK_BT_xTNFa: BioMAP Diversity Plus: BT Assay for Tumor necrosis factor alpha (TNF-alpha) Biomarker Activity (AID 2284230); details: primary human B cells with PBMC
In short: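 Human primary co-culture of B cells and peripheral blood mononuclear cells; TNF-alpha in supernatant, 24 h post-dose, Luminex multiplex; DMSO = baseline.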

[16] = read-out: Vascular cell adhesion molecule 1 (VCAM1), VCAM1 (gene 7412); experiment: BSK_MyoF_VCAM1: BioMAP Diversity Plus: MyoF Assay for Vascular cell adhesion molecule 1 (VCAM1) Biomarker Activity (AID 2284231); details: primary human lung fibroblasts
In short: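 ELISA read-out of VCAM-1 on human lung fibroblasts 24 h after chemical treatment, with positive-direction curve fitting relative to DMSO controls. Parallel cultures were stained with sulforhodamine B for total protein to flag overt cytotoxicity.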

[17] = read-out: Collagen I, COL1A1 (gene 1277); experiment: BSK_MyoF_CollagenI: BioMAP Diversity Plus: MyoF Assay for Collagen I Biomarker Activity (AID 2284238); details: primary human lung fibroblasts
In short: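 Lung fibroblasts (human primary) dosed, 24 h; Collagen I by ELISA; positive-direction fit vs DMSO control. Parallel SRB total-protein staining (0.1% SRB, 10% TCA fixation, 560 nm) flags overt cytotoxicity.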

[18] = TAMU_HCS_1.5hr_SingleDonor1434_Cytotoxicity: Cytotoxicity Assessment using High-content Screening (HCS) Fluorescent Imaging for the Texas A&M University (TAMU) 1.5-hr Human Induced Pluripotent Stem Cell (iPSC)-derived Cardiotoxicity Assay (AID 2284234; active means hit-call score of the fitted dose curve at least 0.9, where 1 is the maximum)
In short: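 Nuclear counts from Hoechst 33342 imaging define cytotoxicity here, with EC10 (10% cell-count loss relative to DMSO) as point of departure. iPSC cardiomyocytes received 0.2-100 uM test chemical in 0.5% DMSO for 1.5 h at 37 C.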

[19] = TAMU_PeakParms_SingleDonor1434_QT: Texas A&M University (TAMU) 1.5-hr Human Induced Pluripotent Stem Cell (iPSC)-derived Cardiomyocytes Calcium (Ca+2) Flux Assay for Cardiotoxicity: QT (decay-rise ratio) (AID 2284235; active means hit-call score of the fitted dose curve at least 0.9, where 1 is the maximum)
In short: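 Decay/rise ratio of calcium-flux fluorescence scored after 90 min exposure (37C) of donor 1434 iPSC cardiomyocytes to 0.2–100 uM (0.5% DMSO). Beat-cessation and severe-notch points removed; POD is EC05, a 5% rise over DMSO.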

[20] = UKN4_HCS_LUHMES_cell_viability: Viability Assessment in the University of Konstanz (UKN) Leist Lab Neurite Outgrowth Assay in human LUHMES cells (UKN4) (AID 2284232)
In short: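 Viability was read by high-content imaging of calcein-AM/H-33342-stained cells after 24 h toxicant exposure, staining included. Cells: human LUHMES on day 2 of dopaminergic differentiation, dosed shortly after attachment; DMSO baseline, bidirectional curve fitting.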

Measured: AC50

Tumor necrosis factor (Homo sapiens), sequence (P01375 whole entry, looked up): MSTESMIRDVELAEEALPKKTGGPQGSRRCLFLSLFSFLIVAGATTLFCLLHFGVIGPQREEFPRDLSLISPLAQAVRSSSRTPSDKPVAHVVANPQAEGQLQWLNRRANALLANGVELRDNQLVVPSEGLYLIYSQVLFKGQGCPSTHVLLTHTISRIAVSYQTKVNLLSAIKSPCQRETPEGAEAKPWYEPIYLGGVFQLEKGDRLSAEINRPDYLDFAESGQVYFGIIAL

CCOP(=S)(Oc1cnc(C(C)(C)C)nc1)OC(C)C (stereo not drawn)
inactive: [1] | [2] | [4] | [5] | [6] | [7] | [8] | [9]
active: [3] 79.3 µM | [4] 18.6 µM | [5] 14.6 µM | [6] 77.6 µM | [8] 28 µM | [9] 22800 nM

O=[N+]([O-])c1cc(C(F)(F)F)c(Cl)c([N+](=O)[O-])c1Nc1ncc(C(F)(F)F)cc1Cl
active: [4] 0.962 µM | [5] 1.9 µM | [6] 1.89 µM | [10] 4.22 µM | [11] 0.282 µM | [12] 2.57 µM | [13] 3.72 µM | [14] 0.73 µM | [15] 3.97 µM | [16] 2.53 µM | [7] 1.48 µM | [8] 1.94 µM | [9] 740 nM | [17] 2.52 µM

CSC1=N[C@@](C)(c2ccccc2)C(=O)N1Nc1ccccc1
inactive: [4] | [5] | [6] | [8] | [9]

CCOP(=S)(OCC)OC(Cl)C(Cl)(Cl)Cl (stereo not drawn)
active: [4] 12.8 µM | [5] 16.7 µM | [6] 50 µM and 75.1 µM | [8] 50 µM and 21.7 µM | [9] 50 µM and 28.7 µM
inactive: [4] | [5] | [7]

C[N+]1(C)CCCCC1
inactive: [4] | [5] | [9]

C=C(C)[C@H]1Cc2c(ccc3c2O[C@@H]2COc4cc(OC)c(OC)cc4[C@@H]2C3=O)O1
active: [18] 0.01 µM | [8] 0.135 µM | [9] 17.5 nM
inactive: [19]

CCOC(=O)CC(SP(=O)(OC)OC)C(=O)OCC (stereo not drawn)
inactive: [1] | [2] | [4] | [5] | [20] | [7] | [9]

CCCSP(=O)(OCC)Oc1ccc(Br)cc1Cl (stereo not drawn)
inactive: [3] | [4] | [5] | [8] | [9]

CCOP(=S)(OCC)Oc1cc(C)nc(C(C)C)n1
active: [9] 110 nM
inactive: [4] | [5] | [6]

S=C1NCCN1
inactive: [4] | [5] | [6] | [9]

CCOP(=O)(SC(C)CC)N1CCSC1=O (stereo not drawn)
inactive: [1] | [2] | [3] | [4] | [5] | [9]

CC[C@H](C)[C@H]1O[C@]2(C=C[C@@H]1C)C[C@@H]1C[C@@H](C/C=C(\C)[C@@H](O[C@H]3C[C@H](OC)[C@@H](O[C@H]4C[C@H](OC)[C@@H](NC)[C@H](C)O4)[C@H](C)O3)[C@@H](C)/C=C/C=C3\CO[C@@H]4[C@H](O)C(C)=C[C@@H](C(=O)O1)[C@]34O)O2
inactive: [6]
active: [4] 657 nM and 1.79 µM | [5] 1.12 µM and 1.1 µM | [20] 1.76 µM | [7] 3.1 µM and 3.81 µM | [8] 1.23 µM and 1.7 µM | [9] 883 nM and 1.53 µM

CCOP(=S)(OCC)SCCSCC
inactive: [4] | [5] | [6] | [9]

CC(C)N(C(=O)SCC(Cl)=C(Cl)Cl)C(C)C
active: [5] 24.1 µM | [20] 19.3 µM
inactive: [4] | [8] | [9]

COP(=O)(OC)OC(Br)C(Cl)(Cl)Br (stereo not drawn)
active: [4] 50 µM | [5] 9.92 µM | [6] 14 µM and 16.7 µM | [7] 21.6 µM | [8] 30.2 µM and 29.5 µM | [9] 30.4 µM and 22.1 µM
inactive: [4] | [5]
